# This is a sample that favours compounds with a hit; in the whole collection about 2.5% have one here.
# APE1 inh: APE1 (human) endonuclease inhibition; P27695; recombinant APE1, TAMRA/BHQ-2 abasic DNA cleavage fluorescence; Potency, µM (top dose mostly 65.8 µM), for inactives: at the highest dose activity change, negative = inhibition, usual class: inhibitors; 350,000 tested, 0.35% active; AID 2517;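 further: plate controls were vehicle for no effect and reference inhibitor for full effect; nearly all actives have a fitted effect of over 55% in size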
# Target sequence (P27695 whole entry, looked up): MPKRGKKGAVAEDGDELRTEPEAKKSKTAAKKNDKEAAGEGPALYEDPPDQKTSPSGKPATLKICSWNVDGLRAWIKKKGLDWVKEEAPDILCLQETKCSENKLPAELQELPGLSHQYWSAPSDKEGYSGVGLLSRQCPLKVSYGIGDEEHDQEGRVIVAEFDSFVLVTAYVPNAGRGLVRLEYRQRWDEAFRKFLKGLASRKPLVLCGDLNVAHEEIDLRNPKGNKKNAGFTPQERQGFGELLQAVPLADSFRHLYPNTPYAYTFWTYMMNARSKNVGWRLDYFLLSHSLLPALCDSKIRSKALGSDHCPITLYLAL
#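 Enzyme (0.75 nM final) and test compound are incubated 15 min at room temperature before adding 50 nM quenched THF abasic-site duplex. Cleavage dequenches TAMRA, followed at 525/598 nm over three reads one minute apart.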
# L3MBTL1 inh: blocks human L3MBTL1; AID 485360; 230,000 tested, 0.66% active; AlphaScreen L3MBTL1–H3K9me1 peptide binding; Potency, µM (highest dose often 57.1 µM), without a hit: at the top dose activity, negative = inhibition, most hits filed as inhibitors; Q9Y468; further: on the % scale 0 is the no-effect control and ±100 the full control effect; nearly all actives have a fitted effect of over 60% in size
#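 First, the protein-peptide complex forms for 30 min at room temperature (L3MBTL1 50 nM, biotinylated H3K9me1 peptide 75 nM). Next, compounds are pin-transferred and incubated 30 min. Finally, AlphaScreen beads are added and read after 30 min.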
# POLH inh: DNA polymerase eta (human) inhibition. Q9Y253. recombinant Pol eta, fluorescent DNA replication assay. Potency, µM (doses to about 114 µM), inactives show top-dose activity change, negative = inhibition, most hits filed as inhibitors. 390,000 tested, 1.2% active. AID 588591; further: on the % scale 0 is the no-effect control and ±100 the full control effect
#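 Pol eta (10 nM) was preincubated with compounds for 15 min at room temperature, after which fluorescent replication substrate (50 nM final) was added to start the reaction. Fluorescence was read kinetically at 0 and 10 min.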
# Pol kappa inh: DNA polymerase kappa (human) inhibition; 400,000 tested, 0.53% active; purified Pol kappa, fluorescent DNA synthesis assay, 10 min; Q9UBT6; Potency, µM (top dose mostly 107 µM), for inactives: top-dose activity, negative = inhibition, hits mostly inhibitors; further: on the % scale 0 is the no-effect control and ±100 the full control effect
#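 Here, compound and 10 nM enzyme are combined for 15 min at room temperature; adding 50 nM substrate (final) starts DNA synthesis, tracked by fluorescence at 0 and 10 min against buffer-only wells.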
# Pol iota inh: DNA polymerase iota (human) inhibition | Potency, µM (doses to about 115 µM), for inactives: at the highest dose activity, negative = inhibition, hits mostly inhibitors | Pol iota fluorescent replication assay, 10 min | 390,000 tested, 1% active
#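 Fluorescent replication assay read twice, at 0 min and 10 min after adding 50 nM (final) substrate. Enzyme (10 nM) and compounds were first incubated 15 min at room temperature; enzyme-free buffer wells were negative controls.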
# POLB inh: DNA polymerase beta (human) inhibition. Potency, µM (titrated, usually from 114 µM), without a hit: at the top dose activity change, negative = inhibition, usual class: inhibitors. 340,000 tested, 1.3% active. Pol beta primer extension/strand displacement, fluorescence kinetic. P06746; further: on the % scale 0 is the no-effect control and ±100 the full control effect
#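 Human Pol beta at 10 nM; strand-displacement substrate 50 nM final. Compound exposure 15 min at room temperature before start, reaction 10 min at room temperature.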
# The depositor's hits bear a star; ? = inconclusive; / = not tested or not shown; ! = a repeat was not active; [ ] = remark or other dose. The call rests on the fitted dose curve; in most records, active means well fitted curve in the direction sought with a large enough effect; inconclusive means small, poorly fitted or top-dose-only effect, or another doubt; inactive means no such curve, though single readings can be large; an effect the other way counts as inactive or inconclusive. Potency means the concentration at half of the fitted maximal effect.
SMILES,APE1 inh,L3MBTL1 inh,POLH inh,Pol kappa inh,Pol iota inh,POLB inh
COc1ccc(S(=O)(=O)N2CCN(c3ccccc3F)CC2)cc1-c1noc(C)n1,/,/,-14%,-17%,88%,8.9µM*
CCOC(=O)C1=C(C)N(C)C(=O)NC1c1cc2c(cc1[N+](=O)[O-])OCO2 (configuration not stated),-4%,/,-14%,?,2.8µM*,18µM*
CCOC(=O)N/N=C/c1cc(OC)c(O)c(OC)c1,-1%,1%,-12%,-12%,21%,?
CN(C)N=Nc1ccc(S(N)(=O)=O)cc1,20%,10%,-16%,-2%,-11%,68%
O=C(c1ccc(S(=O)(=O)N2CCCC2)cc1)N1CCCCC1,31%,7%,-11%,-4%,4%,/
O=C1COc2ccc(C(=O)COC(=O)/C=C/c3ccco3)cc2N1,-34%,?,?,?,45µM*,/
CCc1ccc(-c2[nH]c3c(c2-c2sc(C)c(C(=O)OC)c2O)c(=O)n(C)c(=O)n3C)cc1,/,/,/,-8%,7%,44%
CCOC(=O)c1c(-n2c(C)cc(C=O)c2C)sc2c1CCCC2,0%,-4%,-12%,-12%,0%,-20%
O=C(c1cnccn1)N1CCC[C@@]2(CCN(c3ccccn3)C2)C1,5%,/,/,9%[60.1 µM],/,/
Cc1c(Cl)cccc1NC(=O)C1=COCCO1,-9%,-9%,-1%,0%,26%,/
C[N+](C)(C)CC(O)CC(=O)[O-] (configuration not stated),-1%,/,/,/,/,/
CC(=O)c1cccc(NC(=O)Cc2cccs2)c1,-11%,-13%,?,?,-18%,32µM*
CCCCC/C=C\C/C=C\CCCCCCCC(=O)O,10%,/,/,?,/,/
Cc1ccc(C(=O)O)cc1NC(=S)NC(=O)c1ccc(-c2ccc(Cl)cc2)o1,0%,/,50µM*,-12%,-9%,23%
COc1ccc(NC(=S)NCCCCCC(=O)C[N+](=O)[O-])cc1,1%,/,79µM*,-4%,?,-1%
COc1cccc(CNC(=O)CCC2CCCN(Cc3cc(Cl)ccc3O)C2)c1 (configuration not stated),3%,-1%,5%,-7%,38%,1%
CCC1CCCCN1C(=O)CSc1nc2ncccc2[nH]1 (configuration not stated),-11%,/,-12%,25µM*,?,45%
Cc1cc(SCC(=O)Nc2ccc(F)cc2F)nc(=O)[nH]1,/,/,?,-12%[60.1 µM],?,16µM*
CC(=O)c1nn(-c2ccc(OC(F)(F)F)cc2)nc1Nc1ccc(Cl)cc1,/,/,-13%,-1%,9%,40%
Cc1ccc2c(c1)C(=O)C(=O)N2Cc1ccc(OCCC(C)C)cc1,/,/,?,-23%,-21%,2%
CCC(C)Nc1ccc(NC(C)CC)cc1 (configuration not stated),4%,?,-12%,2.5µM*!,4%,/
Cc1ccccc1N=Cc1cccc(O)c1O,?,2.5µM*,?,10µM*,?,3.5µM*
Nc1cc(=O)[nH]c(SCC(=O)Nc2cccc(Cl)c2)n1,0%,/,-11%,2%,-2%,-3%
COc1ccccc1C(=O)NC(=O)CSc1nnc(SC)s1,-13%,10%,-13%,-1%,17%,/
CCCN(C(=O)c1cc(-c2ccco2)nc2ccccc12)c1c(N)n(Cc2ccccc2)c(=O)[nH]c1=O,-22%,?,16µM*,-45%,20µM*,/
SMILES,APE1 inh,L3MBTL1 inh,POLH inh,Pol kappa inh,Pol iota inh,POLB inh
Cc1ccc2cc(C3CC(c4ccco4)=NN3C(=O)CCCC(=O)O)c(Cl)nc2c1 (configuration not stated),-8%,9%,-5%,6%,3%,-4%
CCc1cc(C(=O)c2ccc(C)cc2)c(NC(=O)CCl)s1,22%,35µM*,-20%,-3%,-3%,0%
COc1ccc(OC)c(N/C(C)=C/C(=O)c2ccccc2)c1,-1%,0%,-8%,-21%,29%,-2%
COc1ccc(C(=O)O/N=C2\C(=O)N(C)c3ccccc32)cc1,/,/,3%,0%,-4%,/
O=c1nc(/C=C/c2cc([N+](=O)[O-])ccc2Cl)cc(C(F)(F)F)[nH]1,-2%,/,22µM*,12%,?,6%
Cc1ccc(CNC(=O)c2c[nH]n3c(=O)c(Cc4ccc(F)cc4Cl)c(C)nc23)cc1,/,/,71µM*,?,?,50µM*
Cc1cccc(/C=N/n2c(-c3cc(-c4ccccc4)n[nH]3)n[nH]c2=S)c1,-1%,-19%,-4%,-4%,4%,56µM*
O=C(NCc1cccs1)c1ccc(N2CCCC2=O)cc1,1%,/,2%,-12%,10%,1%
CCN(CC)C(=O)C1CCCN(C(=O)Nc2ccc3nsnc3c2)C1 (configuration not stated),-1%,21%,?,-6%,0.89µM*,8%
O=C(CC(NC(=O)c1ccccc1)c1ccccc1)OCc1nc(-c2cccc(Cl)c2)no1 (configuration not stated),/,/,/,-15%,-21%,/
COc1ccc(NC(=O)[C@@H]2CC=C[C@@H]3CCN(C4CC4)C(=O)[C@@H]32)cc1,/,/,/,-7%,49%,/
CCC[C@@H]1CCCO[C@@](C(=O)NCc2cc(C)n(C)n2)(C(F)(F)F)C1,0%,/,-19%,?,89µM*!,/
CC(=O)[C@@]1(O)[C@H](C)CC2C3CC=C4CC(OP(=O)(O)O)CC[C@]4(C)C3CC[C@@]21C (some centres not stated),17%,/,-21%,-2%,-4%,50µM*
O=C(Nc1ccncc1)c1ccc(Br)cc1,17%,-2%,-2%,-3%,-5%,43%
Cc1ccc(S(=O)(=O)c2nnn3c2nc(NC2CCN(Cc4ccccc4)CC2)c2ccccc23)cc1C,-6%,/,-19%,?,45µM*,1%
CC1=NN(c2ccc(C)c(C)c2)C(=O)/C1=C/c1ccc2c(c1)n(C)c(=O)n2C,6%,-9%,-11%,-24%,1.4µM*,34%
Cc1cc(N2CCCCC2)nc2ccc(NC(=O)/C=C/c3ccccc3OC(C)C)cc12,/,/,-14%,2%,32%,30%
Nc1ccc(S(=O)(=O)Nc2cnc3ccccc3n2)cc1,4%,2%,-12%,-17%,1%,20%
COc1cccc(/C=N/Nc2ncnc3c2[nH]c2ccc(C)cc23)c1OC,2%,/,?,?,13µM*,?

# Screening results: PubChem, National Center for Advancing Translational Sciences (NCATS)
